In PubChem BioAssay (NCI):
This is part of a sample that, as a whole, favours compounds with a hit. Of some 83,000 tested, about 20% had one in any assay.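 Growth was measured after 48 h exposure to one concentration of compound in 96-well plates. Values under 10 count as active.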 The source made the active and inactive calls.

What follows are compounds tested on HOP-92 NSCLC (assay: NCI-60 one-dose screen, 48 h (100 = growth as untreated, 0 = no growth, -100 = all killed)). Conditions: 10 µM.

For COc1cc2cc(C(=O)N3C[C@@H](CCl)c4c3cc(OC(=O)N3CCN(C)[C@@H]5CSSC[C@H]53)c3ccccc43)[nH]c2c(OC)c1OC, which growth is on record?
Its growth is -40.2% (active).

Which growth does the source give for CC1=C(CCC=O)C2=C(C)C3(CC3)[C@@](C)(O)C(=O)C2=C1 here?
Its growth is -64.3% (active).

For COC(=O)C[C@](O)(CCC(C)C)C(=O)O[C@@H]1C(OC)=C[C@]23CCCN2CCc2cc4c(cc2[C@H]13)OCO4, which growth is on record?
The growth was -19.4% (active).

For O=C(/C=C/c1ccc(Cl)cc1)c1nc2ccccc2n1Cc1ccc(F)cc1, which growth is on record?
The growth was 16.7% (inactive).

Which growth does the source give for CC[C@]12C=CCN3CC[C@@]4(c5ccc(OC)cc5N(C)[C@H]4[C@@](O)(C(=O)OC)[C@@H]1OC(=O)CCC[P+](C1CCCCC1)(C1CCCCC1)C1CCCCC1)[C@@H]32 here?
Its growth is -43.8% (active).

With CC1=C2C(=C[C@@](C)(COP(=O)(Oc3ccccc3)Oc3ccccc3)[C@@H]2O)C(=O)[C@@](C)(O)C12CC2 as the compound, how does the growth read?
The growth was -44.8% (active).

For CC(=O)Oc1ccccc1C(=O)NC([Se])=NC1CCCCC1, which growth is on record?
Its growth is 32% (inactive).

How did the growth turn out when CCOP(=O)(CC(F)(F)C(F)(F)F)OCC was run?
The growth was -7.91% (active).

With CC(C)C[C@H](NC(=O)CNC(=O)C[C@H]1O[C@@H]2OC3(C)CC[C@H]4[C@H](C)CC[C@@H]([C@H]1C)[C@@]24OO3)B(O)O as the compound, how does the growth read?
Its growth is -20.1% (active).

C[C@H]1[C@@H](Oc2ccc(-c3cn(-c4ccnc5cc(Cl)ccc45)nn3)cc2)O[C@@H]2OC3(C)CC[C@H]4[C@H](C)CC[C@@H]1[C@@]24OO3 was tested. Which growth did it give?
The growth was 29.4% (inactive).

For C[C@H]1[C@H](OC(=O)CCC(=O)N(CCCc2cn(-c3ccc([N+](=O)[O-])cc3)nn2)CCNc2ccnc3cc(Cl)ccc23)O[C@@H]2OC3(C)CC[C@H]4[C@H](C)CC[C@@H]1[C@@]24OO3, which growth is on record?
The growth was 24.9% (inactive).

For COc1cc2cc(C(=O)N3C[C@@H](CCl)c4c3cc(OC(=O)N3CCN(C)[C@@H]5CSSC[C@@H]53)c3ccccc43)[nH]c2c(OC)c1OC, which growth is on record?
The growth was -4.54% (active).

Which growth does the source give for COc1cc2cc(C(=O)N3C[C@@H](CCl)c4c3cc(OC(=O)N3CCN(C(=O)CCC(=O)N5CCN(C)CC5)[C@@H]5CSSC[C@@H]53)c3ccccc43)[nH]c2c(OC)c1OC here?
The growth was 19.3% (inactive).

With COC(=O)c1ccc(-n2cc(CCCN(CCNc3ccnc4cc(Cl)ccc34)C(=O)CCC(=O)O[C@@H]3O[C@@H]4OC5(C)CC[C@H]6[C@H](C)CC[C@@H]([C@H]3C)[C@@]46OO5)nn2)cc1 as the compound, how does the growth read?
The growth was 18.6% (inactive).

For O=C([Se]C1C=CCCC1)c1ccc(C(=O)[Se]C2C=CCCC2)s1 (stereo not given), which growth is on record?
Its growth is -39.7% (active).

For O=C(/C=C/c1cccc(Br)c1)c1nc2ccccc2n1Cc1ccc(F)cc1, which growth is on record?
Its growth is 19.3% (inactive).

For CC[C@]12C=CCN3CC[C@@]4(c5ccc(OC)cc5N(C)[C@H]4[C@@](O)(C(=O)OC)[C@@H]1OC(=O)CCC[P+](c1ccc(C)cc1)(c1ccc(C)cc1)c1ccc(C)cc1)[C@@H]32, which growth is on record?
The growth was -83.2% (active).

Which growth does the source give for O=C(NC([Se])=NC1CCCCC1)c1ccccc1 here?
Its growth is 112% (inactive).

For O=C(/C=C/c1ccc(F)cc1)c1nc2ccccc2n1Cc1ccc(F)cc1, which growth is on record?
The growth was 22.9% (inactive).

How did the growth turn out when O=C(/C=C/c1ccccc1)c1nc2ccccc2n1Cc1ccc(Br)cc1 was run?
Its growth is -54% (active).

For C=CC[Se]C(=O)c1cncc(C(=O)[Se]CC=C)c1, which growth is on record?
Its growth is -18% (active).

COc1ccc(OC)c(/C=C/C(=O)c2nc3ccccc3n2Cc2ccc(F)cc2)c1 was tested. Which growth did it give?
Its growth is -11% (active).

With O=C(/C=C/c1ccc(F)cc1)c1nc2ccccc2n1Cc1ccc(Br)cc1 as the compound, how does the growth read?
The growth was -51.5% (active).

For CC[C@]12C=CCN3CC[C@@]4(c5ccc(OC)cc5N(C)[C@H]4[C@@](O)(C(=O)OC)[C@@H]1OC(=O)CCCC[P+](c1ccc(C)cc1)(c1ccc(C)cc1)c1ccc(C)cc1)[C@@H]32, which growth is on record?
Its growth is -77.9% (active).

For CC(C)N=C([Se])NC(=O)c1cccs1, which growth is on record?
Its growth is 88.3% (inactive).

CC1=C(CCC=NNC(N)=O)C2=C(C)C3(CC3)[C@@](C)(O)C(=O)C2=C1 was tested. Which growth did it give?
The growth was -11.3% (active).

How did the growth turn out when Cc1ccc2[nH]c(=S)n(-c3ccc(F)cc3)c(=O)c2c1 was run?
The growth was 77.2% (inactive).

Which growth does the source give for C#CC[Se]C(=O)c1ccc2n[se]nc2c1 here?
The growth was 77% (inactive).

Which growth does the source give for CC1=C(COCCOC(=O)c2ccc(S(=O)(=O)F)cc2)C2=C(C)C3(CC3)[C@@](C)(O)C(=O)C2=C1 here?
The growth was -29.7% (active).

For CC12CCC3(CCC(=O)NCCCNc4ccnc5cc(Cl)ccc45)[C@@](C)(OO[C@]3(C)O1)O2, which growth is on record?
Its growth is 3.32% (active).
